The whole screen tested about 5,500 compounds, of which about 2,000 (36%) were called active. About 18% were inconclusive and are not listed. Cut-off read from the data, not from the text of the source: active = normalized growth mostly below about 0.91 (no sharp cut-off); inconclusive = no clear call, values can overlap the other calls; inactive = mostly above about 0.92. Some of the results follow.
Experiment: chemical genetic growth profiling, strain panel (AID 1159580);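 note: tested at 20 µM; growth read once vehicle control cultures reached saturation at 30 °C; 1 = growth at the plate median or of vehicle wells; lower values mean less growth of the strain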
Details: growth OD

Measured: normalized growth

Cc1cccc(Nc2ccccc2C(=O)O)c1C
active: S. cerevisiae deletion strains, locus YKL009W, strain mrt4, stronger effect = lower value 0.874 | S. cerevisiae deletion strains, locus YKL190W, strain CNB1, stronger effect = lower value 0.908 | S. cerevisiae deletion strains, locus YKR001C, strain vps1, stronger effect = lower value 0.676 | S. cerevisiae deletion strains, locus YKR026C, strain gcn3, stronger effect = lower value 0.877 | S. cerevisiae deletion strains, locus YKR091W, strain srl3, stronger effect = lower value 0.909 | S. cerevisiae deletion strains, locus YLL041C, strain sdh2, stronger effect = lower value 0.901 | S. cerevisiae deletion strains, locus YLR039C, strain RIC1, stronger effect = lower value 0.597 | S. cerevisiae deletion strains, locus YLR102C, strain apc9, stronger effect = lower value 0.876 | S. cerevisiae deletion strains, locus YLR262C, strain YPT6 (second series), stronger effect = lower value 0.749 | S. cerevisiae deletion strains, locus YLR268W, strain sec22, stronger effect = lower value 0.869 | S. cerevisiae deletion strains, locus YLR330W, strain CHS5, stronger effect = lower value 0.87 | S. cerevisiae deletion strains, locus YLR342W, strain FKS1 (second series), stronger effect = lower value 0.756 | S. cerevisiae deletion strains, locus YLR342W, strain FKS1, stronger effect = lower value 0.897 | S. cerevisiae deletion strains, locus YLR371W, strain rom2, stronger effect = lower value 0.858 | S. cerevisiae deletion strains, locus YLR384C, strain iki3, stronger effect = lower value 0.894 | S. cerevisiae deletion strains, locus YLR418C, strain cdc73, stronger effect = lower value 0.775 | S. cerevisiae deletion strains, locus YML016C, strain PPZ1, stronger effect = lower value 0.886 | S. cerevisiae deletion strains, locus YML032C, strain rad52, stronger effect = lower value 0.891 | S. cerevisiae deletion strains, locus YML124C, strain tub3, stronger effect = lower value 0.843 | S. cerevisiae deletion strains, locus YMR078C, strain ctf18, stronger effect = lower value 0.838 | S. cerevisiae deletion strains, locus YMR129W, stronger effect = lower value 0.908 | S. cerevisiae deletion strains, locus YMR223W, strain ubp8, stronger effect = lower value 0.869 | S. cerevisiae deletion strains, locus YMR231W, strain pep5, stronger effect = lower value 0.9 | S. cerevisiae deletion strains, locus YNL071W, strain lat1, stronger effect = lower value 0.897 | S. cerevisiae deletion strains, locus YNL183C, strain NPR1, stronger effect = lower value 0.805 | S. cerevisiae deletion strains, locus YNL298W, strain CLA4, stronger effect = lower value 0.844 | S. cerevisiae deletion strains, locus YNL307C, strain MCK1, stronger effect = lower value 0.626 | S. cerevisiae deletion strains, locus YNL322C, strain KRE1 (second series), stronger effect = lower value 0.898 | S. cerevisiae deletion strains, locus YNL322C, strain KRE1, stronger effect = lower value 0.912 | S. cerevisiae deletion strains, locus YNR049C, strain mso1, stronger effect = lower value 0.912 | S. cerevisiae deletion strains, locus YNR052C, strain pop2, stronger effect = lower value 0.878 | S. cerevisiae deletion strains, locus YOL147C, strain pex11, stronger effect = lower value 0.87 | S. cerevisiae deletion strains, locus YOR069W, strain VPS5, stronger effect = lower value 0.893 | S. cerevisiae deletion strains, locus YOR144C, strain elg1, stronger effect = lower value 0.86 | S. cerevisiae deletion strains, locus YOR184W, strain ser1, stronger effect = lower value 0.724 | S. cerevisiae deletion strains, locus YOR265W, strain rbl2, stronger effect = lower value 0.908 | S. cerevisiae deletion strains, locus YOR316C, strain cot1, stronger effect = lower value 0.874 | S. cerevisiae deletion strains, locus YPL051W, strain arl3, stronger effect = lower value 0.906 | S. cerevisiae deletion strains, locus YPL240C, strain hsp82, stronger effect = lower value 0.915 | S. cerevisiae deletion strains, locus YPL241C, strain CIN2, stronger effect = lower value 0.902 | S. cerevisiae deletion strains, locus YPR119W, strain clb2, stronger effect = lower value 0.856 | S. cerevisiae deletion strains, locus YPR163C, strain tif3, stronger effect = lower value 0.893 | S. cerevisiae deletion strains, locus YPR167C, strain met16, stronger effect = lower value 0.87
inactive: S. cerevisiae deletion strains, locus YJR075W, strain HOC1, stronger effect = lower value 0.937 | S. cerevisiae deletion strains, locus YKL068W, stronger effect = lower value 0.985 | S. cerevisiae deletion strains, locus YKL085W, strain MDH1 (second series), stronger effect = lower value 0.972 | S. cerevisiae deletion strains, locus YKL085W, strain MDH1, stronger effect = lower value 0.972 | S. cerevisiae deletion strains, locus YKL160W, strain elf1, stronger effect = lower value 0.921 | S. cerevisiae deletion strains, locus YLL001W, strain dnm1, stronger effect = lower value 0.914 | S. cerevisiae deletion strains, locus YLL026W, stronger effect = lower value 0.952 | S. cerevisiae deletion strains, locus YLR027C, strain aat2, stronger effect = lower value 0.936 | S. cerevisiae deletion strains, locus YLR058C, strain SHM2, stronger effect = lower value 0.906 | S. cerevisiae deletion strains, locus YLR113W, strain HOG1, stronger effect = lower value 0.903 | S. cerevisiae deletion strains, locus YLR221C, strain rsa3, stronger effect = lower value 0.925 | S. cerevisiae deletion strains, locus YLR258W, strain gsy2, stronger effect = lower value 0.924 | S. cerevisiae deletion strains, locus YLR262C, strain YPT6, stronger effect = lower value 0.683 | S. cerevisiae deletion strains, locus YLR320W, strain mms22, stronger effect = lower value 0.894 | S. cerevisiae deletion strains, locus YLR357W, strain rsc2, stronger effect = lower value 0.979 | S. cerevisiae deletion strains, locus YLR370C, strain arc18, stronger effect = lower value 0.913 | S. cerevisiae deletion strains, locus YML120C, strain ndi1, stronger effect = lower value 0.922 | S. cerevisiae deletion strains, locus YMR058W, strain fet3, stronger effect = lower value 0.918 | S. cerevisiae deletion strains, locus YMR125W, strain sto1, stronger effect = lower value 0.955 | S. cerevisiae deletion strains, locus YMR205C, strain PFK2, stronger effect = lower value 0.919 | S. cerevisiae deletion strains, locus YMR263W, strain SAP30, stronger effect = lower value 0.891 | S. cerevisiae deletion strains, locus YMR307W, strain GAS1, stronger effect = lower value 0.672 | S. cerevisiae deletion strains, locus YNL067W, strain RPL9B, stronger effect = lower value 0.926 | S. cerevisiae deletion strains, locus YNL128W, strain TEP1, stronger effect = lower value 0.988 | S. cerevisiae deletion strains, locus YNL153C, strain GIM3, stronger effect = lower value 0.933 | S. cerevisiae deletion strains, locus YNL209W, strain ssb2, stronger effect = lower value 0.939 | S. cerevisiae deletion strains, locus YNL233W, strain BNI4, stronger effect = lower value 0.927 | S. cerevisiae deletion strains, locus YNL248C, strain rpa49, stronger effect = lower value 0.971 | S. cerevisiae deletion strains, locus YNL250W, strain rad50, stronger effect = lower value 0.988 | S. cerevisiae deletion strains, locus YNL271C, strain bni1, stronger effect = lower value 0.941 | S. cerevisiae deletion strains, locus YOL006C, strain TOP1, stronger effect = lower value 0.884 | S. cerevisiae deletion strains, locus YOL012C, strain htz1 1.12 | S. cerevisiae deletion strains, locus YOR001W, strain rrp6, stronger effect = lower value 0.938 | S. cerevisiae deletion strains, locus YOR061W, strain CKA2, stronger effect = lower value 0.894 | S. cerevisiae deletion strains, locus YOR070C, strain gyp1, stronger effect = lower value 0.928 | S. cerevisiae deletion strains, locus YOR080W, strain dia2, stronger effect = lower value 0.941 | S. cerevisiae deletion strains, locus YOR083W, strain WHI5, stronger effect = lower value 0.921 | S. cerevisiae deletion strains, locus YOR106W, strain vam3, stronger effect = lower value 0.94 | S. cerevisiae deletion strains, locus YOR136W, strain idh2, stronger effect = lower value 0.958 | S. cerevisiae deletion strains, locus YOR231W, strain MKK1, stronger effect = lower value 0.919 | S. cerevisiae deletion strains, locus YOR270C, strain vph1, stronger effect = lower value 0.868 | S. cerevisiae deletion strains, locus YOR290C, strain snf2, stronger effect = lower value 0.919 | S. cerevisiae deletion strains, locus YPL055C, strain LGE1, stronger effect = lower value 0.881 | S. cerevisiae deletion strains, locus YPL078C, strain atp4, stronger effect = lower value 0.893 | S. cerevisiae deletion strains, locus YPL106C, strain sse1, stronger effect = lower value 1.05 | S. cerevisiae deletion strains, locus YPL256C, strain CLN2, stronger effect = lower value 0.874 | S. cerevisiae deletion strains, locus YPR141C, strain kar3, stronger effect = lower value 0.981 | S. cerevisiae deletion strains, strain wtn01, stronger effect = lower value 0.911 | S. cerevisiae strains, strain wild type, stronger effect = lower value 0.937
